In one assay the target is Albumin (Bos taurus) (UniProt P02769). Put plainly: bovine serum albumin binders on microarray, profiling panel, artefact control for SMM control protein annotation, biochemical, small-molecule microarray, Alexa647 label, 635/667 nm fluorescence (AID 1118).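 Also: score merges 667 nm emission intensity and signal-to-noise per printed compound spot.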 Conditions: BSA-A647 binding, fluorescence 635 nm, higher = more signal.
The nature of assay [1]: small-molecule microarray binders of probe aXIP, primary screen, biochemical, NeuroSMM set, 635/667 nm fluorescence (AID 1119).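 Also: probe is the protein aXip251-270 applied at 1 µg/mL to compound-printed slides; binding of probe to printed compounds measured as 667 nm fluorescence plus signal to noise.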 Conditions: higher = more signal, called active from +8 up or from −8 down.
The nature of assay [2]: small-molecule binders of probe aNOTCH3, primary screen, biochemical, small-molecule microarray, 635/667 nm fluorescence (AID 1120).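 Also: probe is a biotin-tagged antibody raised against NOTCH3 rather than NOTCH3 protein; score merges spot fluorescence near 667 nm with spot signal to noise.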 The note with it: higher = more signal.
Assay [3] in a line: small-molecule binders of probe aNOTCH2, primary screen, biochemical, small-molecule microarray, 635/667 nm fluorescence (AID 1121).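 Also: score merges feature fluorescence read at 667 nm with its signal to noise.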 The note with it: higher = more signal.
For assay [4], the target named is Carbonic anhydrase 2 (Homo sapiens) (UniProt P00918). Put plainly: CAII small-molecule binders, profiling panel, biochemical, small-molecule microarray, Alexa647-labelled CAII (AID 1122). The note with it: CAII-A647 binding fluorescence, higher = more signal.
Assay [5] can be described thus: COS7 lysate on small-molecule microarray, probe aHis, 635 nm (AID 1123).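 Also: z-score combines 667nm fluorescence intensity with signal-to-noise per printed compound spot.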 The note with it: COS7 cell lysate, fluorescence, higher = more signal.
The nature of assay [6]: compound binding in COS7 lysate, probe aLAP1, primary screen, cell lysate, small-molecule microarray (AID 1124).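 Also: lysate comes from COS7 cells expressing LAP1 and is applied at 0.3 µg/mL; score merges spot fluorescence near 667 nm with signal-to-noise over triplicate slides.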 Conditions: probe aLAP1, fluorescence, higher = more signal.
The test system of another assay is Sam68 (KHDRBS1). Kind of assay: Sam68 small-molecule binders, primary screen, biochemical, small-molecule microarray, 635 nm fluorescence (AID 1125).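 Also: score merges 667 nm channel intensity with signal to noise over triplicate slides.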 Conditions: small-molecule microarray binding, higher = more signal.
Assay [7] concerns Chordin-like protein 2 (CHRDL2). Kind of assay: CHRDL2 small-molecule binders, primary screen, biochemical, small-molecule microarray, 635 nm fluorescence (AID 1126).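 Also: printed compound slides probed with Chrdl2 protein at 4 µg/mL for 1 h at 4 C; score merges 667 nm emission intensity with signal to noise over three replicate slides.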 The note with it: small-molecule microarray binding, fluorescence 635 nm; higher = more signal.
The target of assay [8] is Concanavalin-A (Canavalia ensiformis) (UniProt P02866). Put plainly: ConA small-molecule binders, primary screen, artefact control for SMM control protein annotation, biochemical, small-molecule microarray, Alexa647 label, 635 nm (AID 1127).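 Also: z combines 667 nm emission intensity with signal-to-noise across three replicate slides.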 The note with it: ConA-A647 binding fluorescence, higher = more signal.
Chain of Concanavalin-A (Canavalia ensiformis) (P02866 whole entry, looked up): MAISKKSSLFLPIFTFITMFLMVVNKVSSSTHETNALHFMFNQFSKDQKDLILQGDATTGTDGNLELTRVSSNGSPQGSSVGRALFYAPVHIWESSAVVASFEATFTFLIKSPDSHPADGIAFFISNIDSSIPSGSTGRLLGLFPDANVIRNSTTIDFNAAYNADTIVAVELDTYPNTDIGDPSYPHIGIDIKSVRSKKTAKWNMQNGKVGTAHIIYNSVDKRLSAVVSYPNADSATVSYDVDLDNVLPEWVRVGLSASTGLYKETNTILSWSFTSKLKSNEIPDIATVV
Assay [9] in a line: anti-His antibody binders, primary screen, artefact control for SMM control protein annotation, biochemical, small-molecule microarray, 635 nm fluorescence (AID 1128).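 Also: score merges feature fluorescence with signal-to-noise for each printed compound spot.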 The note with it: anti-His Alexa647 antibody binding, higher = more signal.
The test system of assay [10] is Human papillomavirus type 1a E7 protein (residues 1-88). Put plainly: HPV1a E7 small-molecule binders, primary screen, biochemical, small-molecule microarray, residues 1-88, 635 nm (AID 1129). Conditions: small-molecule microarray binding, fluorescence 635 nm; higher = more signal.
The target in assay [11] is Focal adhesion kinase 1 (Homo sapiens) (UniProt Q05397). Put plainly: small-molecule microarray binders of FAK, primary screen, biochemical, 635/667 nm fluorescence, BSA, DTT (AID 1130).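 Also: composite of spot emission at 667 nm and signal to noise over triplicate slides.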 Conditions: PTK2 binding, 635 nm fluorescence, higher = more signal.
Chain of Focal adhesion kinase 1 (Homo sapiens) (Q05397 whole entry, looked up): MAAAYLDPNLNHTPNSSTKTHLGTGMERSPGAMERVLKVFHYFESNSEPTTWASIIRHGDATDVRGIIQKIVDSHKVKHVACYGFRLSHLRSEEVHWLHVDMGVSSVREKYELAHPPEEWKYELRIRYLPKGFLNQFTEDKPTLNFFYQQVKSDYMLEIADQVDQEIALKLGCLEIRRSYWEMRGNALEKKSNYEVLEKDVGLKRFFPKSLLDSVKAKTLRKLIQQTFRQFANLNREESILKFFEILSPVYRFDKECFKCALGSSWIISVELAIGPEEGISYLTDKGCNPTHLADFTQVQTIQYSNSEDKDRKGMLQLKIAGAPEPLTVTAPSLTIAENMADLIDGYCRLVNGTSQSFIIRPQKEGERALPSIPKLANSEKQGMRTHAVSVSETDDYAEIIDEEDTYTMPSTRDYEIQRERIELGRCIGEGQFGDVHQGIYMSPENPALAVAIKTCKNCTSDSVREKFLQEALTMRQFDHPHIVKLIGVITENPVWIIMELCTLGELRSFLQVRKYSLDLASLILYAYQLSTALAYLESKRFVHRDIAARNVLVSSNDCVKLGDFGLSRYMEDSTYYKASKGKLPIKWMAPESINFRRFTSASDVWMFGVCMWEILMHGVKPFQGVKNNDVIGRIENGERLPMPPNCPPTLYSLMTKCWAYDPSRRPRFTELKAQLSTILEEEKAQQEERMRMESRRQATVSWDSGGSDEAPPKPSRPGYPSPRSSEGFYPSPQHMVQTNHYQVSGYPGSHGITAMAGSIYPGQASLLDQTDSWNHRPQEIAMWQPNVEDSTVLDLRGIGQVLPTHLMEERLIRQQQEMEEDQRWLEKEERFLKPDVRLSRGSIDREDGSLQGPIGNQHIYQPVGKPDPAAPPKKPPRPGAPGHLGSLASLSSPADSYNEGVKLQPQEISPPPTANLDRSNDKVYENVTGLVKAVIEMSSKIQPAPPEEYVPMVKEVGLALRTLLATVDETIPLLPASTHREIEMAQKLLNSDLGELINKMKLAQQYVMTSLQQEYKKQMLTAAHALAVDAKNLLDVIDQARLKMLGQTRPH
Assay [12] has as its system Fibrinogen (Alexa647-labelled). Kind of assay: fibrinogen binders on compound microarrays, profiling panel, artefact control for SMM control-protein annotation, biochemical, small-molecule microarray, 635/667 nm fluorescence (AID 1131).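 Also: z-score merges 667 nm fluorescence with per-spot signal-to-noise over triplicate slides.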 The note with it: fibrinogen-A647 binding fluorescence, higher = more signal.
For assay [13], the target named is Follistatin (Homo sapiens) (UniProt P19883). Put plainly: follistatin binders on small-molecule microarrays, primary screen, biochemical, small-molecule microarray, 635/667 nm fluorescence (AID 1132). The note with it: FST binding, 635 nm fluorescence, higher = more signal.
Chain of Follistatin (Homo sapiens) (P19883 whole entry, looked up): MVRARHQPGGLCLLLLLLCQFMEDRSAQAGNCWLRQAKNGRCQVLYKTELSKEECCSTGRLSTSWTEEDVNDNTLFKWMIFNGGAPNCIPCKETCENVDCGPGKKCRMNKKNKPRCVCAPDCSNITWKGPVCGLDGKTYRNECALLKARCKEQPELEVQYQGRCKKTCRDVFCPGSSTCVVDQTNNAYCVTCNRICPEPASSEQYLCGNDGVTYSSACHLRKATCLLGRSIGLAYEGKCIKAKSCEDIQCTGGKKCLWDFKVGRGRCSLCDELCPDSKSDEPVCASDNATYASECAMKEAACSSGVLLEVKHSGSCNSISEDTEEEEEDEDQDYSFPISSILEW
Assay [14] has as its target Fibroblast growth factor 2 (Homo sapiens) (UniProt P09038). Put plainly: FGF2 binders on small-molecule microarrays, primary screen, biochemical, small-molecule microarray, 635/667 nm fluorescence (AID 1133). Conditions: small-molecule microarray binding, FGF2, fluorescence 635/667; higher = more signal.
Assay [15] can be described thus: mitochondrial membrane potential change in A549 cells, profiling panel, cell-based, JC-1 fluorescence, basal, 24 h, 100 nL (AID 1138).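 Also: A549 lung adenocarcinoma cells under basal conditions with no added stimulus; test concentration not given here.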 The note with it: higher = more signal.
Another assay has as its system Lefty1. Kind of assay: Lefty1 binders on small-molecule microarrays, primary screen, biochemical, small-molecule microarray, 635/667 nm fluorescence (AID 1139). Conditions: small-molecule microarray binding, fluorescence 635/667; higher = more signal.
Assay [16] concerns wheat germ agglutinin (Triticum aestivum), Alexa647-labelled. Put plainly: wheat germ agglutinin binders on compound microarrays, profiling panel, artefact control for SMM control-protein annotation, biochemical, small-molecule microarray, 635/667 nm fluorescence (AID 1140).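 Also: score merges 667 nm feature emission with signal to noise over triplicate slides.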 Conditions: WGA-A647 binding, 635 nm fluorescence, higher = more signal.
Assay [17] concerns the target Luciferin 4-monooxygenase (Photinus pyralis) (UniProt P08659). Put plainly: firefly luciferase enzyme inhibitors, primary screen, biochemical, luminescence, purified enzyme, 2006 set (AID 1141).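 Also: cell-free assay with purified firefly luciferase at 100 ng per well in PBS; test concentration not given here.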 The note with it: SteadyGlo luminescence, 30 min, higher = more signal, called active from +8 up or from −8 down.

Calls of active or inactive are those of the source.

The values that follow come from PubChem BioAssay.

Chain of Fibroblast growth factor 2 (Homo sapiens) (P09038 whole entry, looked up): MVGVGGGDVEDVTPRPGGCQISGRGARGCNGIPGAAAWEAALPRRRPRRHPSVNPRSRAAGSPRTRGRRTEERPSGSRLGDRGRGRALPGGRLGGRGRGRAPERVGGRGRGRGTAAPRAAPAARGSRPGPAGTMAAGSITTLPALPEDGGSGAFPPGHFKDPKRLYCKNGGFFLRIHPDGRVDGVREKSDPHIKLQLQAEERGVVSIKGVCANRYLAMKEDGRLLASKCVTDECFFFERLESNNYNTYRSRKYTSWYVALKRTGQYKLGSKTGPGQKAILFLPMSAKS
Chain of Luciferin 4-monooxygenase (Photinus pyralis) (P08659 whole entry, looked up): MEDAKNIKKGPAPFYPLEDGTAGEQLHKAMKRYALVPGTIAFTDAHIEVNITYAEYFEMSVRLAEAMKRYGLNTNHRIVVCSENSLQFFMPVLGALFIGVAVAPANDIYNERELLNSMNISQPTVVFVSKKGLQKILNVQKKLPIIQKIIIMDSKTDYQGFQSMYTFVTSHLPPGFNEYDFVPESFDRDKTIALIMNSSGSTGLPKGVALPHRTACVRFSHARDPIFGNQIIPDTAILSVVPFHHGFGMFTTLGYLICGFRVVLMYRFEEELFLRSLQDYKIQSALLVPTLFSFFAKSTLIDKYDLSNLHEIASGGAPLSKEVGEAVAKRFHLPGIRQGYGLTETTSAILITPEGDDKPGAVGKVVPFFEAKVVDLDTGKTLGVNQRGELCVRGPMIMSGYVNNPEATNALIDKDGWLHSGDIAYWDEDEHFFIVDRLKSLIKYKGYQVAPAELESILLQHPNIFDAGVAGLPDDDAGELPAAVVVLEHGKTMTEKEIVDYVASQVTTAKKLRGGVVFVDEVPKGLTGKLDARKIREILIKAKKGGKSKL
Chain of Albumin (Bos taurus) (P02769 whole entry, looked up): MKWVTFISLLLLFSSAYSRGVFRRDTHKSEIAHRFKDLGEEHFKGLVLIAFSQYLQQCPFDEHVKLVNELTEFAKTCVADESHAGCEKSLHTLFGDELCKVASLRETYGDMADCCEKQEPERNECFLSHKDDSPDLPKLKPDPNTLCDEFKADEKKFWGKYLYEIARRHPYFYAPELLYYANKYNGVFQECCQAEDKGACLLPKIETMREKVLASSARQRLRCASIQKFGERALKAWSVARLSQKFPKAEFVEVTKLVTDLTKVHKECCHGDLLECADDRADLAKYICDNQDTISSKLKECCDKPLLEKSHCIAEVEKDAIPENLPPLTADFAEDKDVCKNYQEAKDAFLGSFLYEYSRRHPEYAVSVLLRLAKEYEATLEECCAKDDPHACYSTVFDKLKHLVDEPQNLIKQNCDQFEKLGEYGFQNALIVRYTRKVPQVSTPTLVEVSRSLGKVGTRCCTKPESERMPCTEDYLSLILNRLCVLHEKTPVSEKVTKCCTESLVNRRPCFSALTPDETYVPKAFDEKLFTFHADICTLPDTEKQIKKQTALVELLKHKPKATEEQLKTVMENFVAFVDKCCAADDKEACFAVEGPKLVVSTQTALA

As to `COc1ccc([C@H]2OC[C@@H]3C[C@@H](Cc4ccccc4)C(=O)N32)cc1`, the composite z-score with Albumin (Bos taurus) is -0.127; in assay [2] it was 0.111; in [3], -0.164; in assay [4], 0.796; in assay [5] it was 0.39; in assay [6], -0.123. The composite z-score was 0.338 in the assay with Sam68 (KHDRBS1); 0.377 in [7]; 0.143 in assay [8]; 1.3 in [9]; 0.527 in [10]; -0.181 in [11]. The composite z-score in [12] is -0.0072; in assay [13] it was 0.62; in [14], 0.91; in the assay on Lefty1, 1.08; in [16], 0.208. For the same compound, in assay [1], the composite Z-score was 0.584 (inactive). Moreover, the z-score in assay [15] is 1.25; in [17], 0.0077 (inactive).
Take `CC1(C)[C@@H]2CC(C(O)C3C=CC4C(=O)N(c5ccccc5)C(=O)C4N3Nc3ccc([N+](=O)[O-])cc3)=C[C@H]1C2` (stereo not given in full): the composite z-score in the assay with Albumin (Bos taurus) is 0.973; in assay [2] it was 0.101; in assay [3], -0.106; in assay [4], 0.425; in [5], 2.8; in assay [6], 0.0175. The composite z-score came out at 1.33 in the assay on Sam68 (KHDRBS1); 0.649 in assay [7]; 1.17 in [8]; 1.11 in assay [9]; 1.27 in [10]; 0.368 in assay [11]. Besides, the composite z-score in [12] amounted to 1.04; in assay [13], 1.16; in assay [14], 0.488; in the assay with Lefty1, 0.619; in [16], 0.728. For the same compound, in assay [1], the composite Z-score was 0.131 (inactive). For the same compound, the z-score in assay [15] is -1.25; in assay [17], 0.285 (inactive).
Regarding `C[N+](C)(C)CCCCCCNC(=O)[C@@H]1C[C@@H]2C(=O)N[C@@H](Cc3ccccc3)C(=O)N2[C@@H]1c1cccc(OCCO)c1`, the composite z-score with Albumin (Bos taurus) is 0.358; in [2], 0.0628; in [3] it was -0.132; in [4], 0.668; in assay [5], 1.59; in [6] it was 0.591. Besides, the composite z-score in the assay on Sam68 (KHDRBS1) was found to be 1.05; in assay [7], 1.27; in assay [8], 0.622; in assay [9], 2.18; in [10] it was 0.432; in [11], 0.214. For the same compound, the composite z-score in assay [12] stood at 0.608; in assay [13], 1.34; in assay [14], 1.45; in the assay with Lefty1 it was 1; in assay [16], 0.659. Also, the composite Z-score in [1] was 0.6 (inactive). The z-score is 0.435 in assay [15] and -0.205 (inactive) in assay [17].
Take `COc1ccc([Si](C)(C)[C@H]2[C@H](CC(=O)N3Cc4ccccc4C[C@H]3CO)O[C@@]3(C(=O)N(Cc4cccc(N5CCC5=O)c4)c4ccccc43)[C@@H]2C)cc1`: the composite z-score with Albumin (Bos taurus) was -0.606; in [2] it was -0.0003; in assay [3], -0.14; in assay [4] it was 0.584; in assay [5], 1.4; in [6], 0.0972. The composite z-score in the assay on Sam68 (KHDRBS1) stood at 1.2; in [7], 1.21; in [8], 0.64; in assay [9], 0.322; in assay [10], 1.19; in [11] it was 0.527. Also, the composite z-score came to 0.135 in [12]; 1.33 in assay [13]; 1.47 in assay [14]; 1.22 with Lefty1; 0.107 in assay [16]. Further, the composite Z-score in assay [1] was 0.923 (inactive). Further, the z-score was 0.526 in assay [15] and -0.796 (inactive) in [17].
Consider `C[C@H]1C2[C@H](Cc3ccccc3)NC(=O)[C@]23C(=O)N[C@H](Cc2ccccc2)C(=O)N2CCC[C@H]2C(=O)NC/C=C\C/C=C/C3[C@@H]2O[C@]12C` (stereo not given in full), for which the composite z-score with Albumin (Bos taurus) was 0.157; in assay [2], -0.0613; in assay [3] it was 0.0022; in [4], 0.0997; in [5] it was -0.0175; in assay [6], 0.249. Further, the composite z-score is 0.194 in the assay with Sam68 (KHDRBS1); 0.132 in [7]; 0.78 in [8]; 0.102 in assay [9]; -0.338 in assay [10]; 1.11 in assay [11]. For the same compound, the composite z-score in [12] is 0.354; in [13], 0.559; in assay [14], 0.212; with Lefty1, 0.302; in [16] it was 0.737. The composite Z-score in assay [1] is 0.0894 (inactive). Besides, the z-score in assay [15] was 0.367; in assay [17], -0.587 (inactive).
